About 83,000 compounds went through this panel and 20% of them were active in at least one assay; those are over-represented in the sample as a whole.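 Method: cells in 96-well plates; compound added at one concentration; 48 h incubation; percent growth measured; values under 10 scored active.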 A number with no mark means an inactive call. The source made the active and inactive calls.
Assays:
Experiment in all cases: NCI-60 one-dose screen, 48 h (100 = growth as untreated, 0 = no growth, -100 = all killed)
Conditions in all cases: 10 µM unless noted
[1] = system: NCI-H23 lung
[2] = system: NCI-H226 lung
[3] = system: NCI-H322M lung
[4] = system: HOP-62 NSCLC
[5] = system: NCI-H460 lung
[6] = system: HOP-92 NSCLC
[7] = system: NCI-H522 lung
[8] = system: A549/ATCC NSCLC
[9] = system: 786-0 renal
[10] = system: COLO 205 colon

`O=C(CN1C(=O)S/C(=C\c2ccccc2)C1=O)Nc1ccc(C(=O)/C=C/c2cc3ccccc3nc2Cl)cc1` was tested, and the growth [1] was 59.3%, the growth [2] was 92.2% and the growth [3] was 92.2%. For the same compound, the growth [4] was 87.6%, the growth [5] was 88.3% and the growth [6] was 87.9%. It also gave a growth [7] of 73.3%, a growth [8] of 88.6% and a growth [9] of 94.8%. It also gave a growth [10] of 103%.

`COc1ccc([C@H]2[C@H](O)C(=O)N2c2cc(OC)c(OC)c(OC)c2)cc1O` gave a growth [1] of 31.2%, a growth [2] of 19.6% and a growth [3] of 51.4%. For the same compound, the growth [4] was 18.9%, the growth [5] was 2.08% (active) and the growth [6] was -8.12% (active). For the same compound, the growth [7] was -38% (active), the growth [8] was 19.8% and the growth [9] was 17.4%. The growth [10] was -73% (active).

With `CCOC(=O)c1ccc(N/C=C/C(=O)c2ccccc2)cc1` the growth [1] was 103%, the growth [2] was 105% and the growth [3] was 97%. For the same compound, the growth [4] was 111%, the growth [5] was 104% and the growth [6] was 124%. The growth [7] was 94.8%, the growth [8] was 101% and the growth [9] was 94%. For the same compound, the growth [10] was 101%.

`O=C(CCCCCCN1CC(=O)N2[C@@H](c3cccc(Cl)c3)c3[nH]c4ccccc4c3C[C@H]2C1=O)NO` showed a growth [1] of 71.3%, a growth [2] of 102% and a growth [3] of 66.4%. It also gave a growth [4] of 51.9%, a growth [5] of 43.1% and a growth [6] of 44.5%. The growth [7] was 19.2%, the growth [8] was 79.6% and the growth [9] was 79%. For the same compound, the growth [10] was 36.9%.

Work on `O=C(COc1ccc(/C=C2\SC(=O)NC2=O)cc1)Nc1ccc(C(=O)/C=C/c2cc3ccccc3nc2Cl)cc1` yielded a growth [1] of 65.3%, a growth [2] of 74.9% and a growth [3] of 97.8%. The growth [4] was 103%, the growth [5] was 86% and the growth [6] was 88.2%. For the same compound, the growth [7] was 65.8%, the growth [8] was 78.6% and the growth [9] was 83.6%. The growth [10] was 96.3%.

Work on `C/C(=C(/c1ccc(O)cc1)c1ccc(OCCN2CCCC2)cc1)c1ccc(Cl)cc1` yielded a growth [1] of 46.8%, a growth [2] of 72.3% and a growth [3] of 53.8%. For the same compound, the growth [4] was 63.1%, the growth [5] was -1.6% (active) and the growth [6] was 50.3%. It also gave a growth [7] of 61.1%, a growth [8] of 47.6% and a growth [9] of 45.7%. For the same compound, the growth [10] was -86.6% (active).

Compound `O=C1/C(=C/c2ccccc2[N+](=O)[O-])Oc2ccc(O)cc21` has a growth [1] of 43.7%, a growth [2] of 78.6% and a growth [3] of 79.8%. The growth [4] was 78.3%, the growth [5] was 72.3% and the growth [6] was 80%. The growth [7] was -5.14% (active), the growth [8] was 84.8% and the growth [9] was 46.3%. For the same compound, the growth [10] was 20.2%.

With `O=C(Nc1ccc(-c2nc(-c3cccc(O)c3)c(-c3ccnc(Br)c3)[nH]2)cc1)c1ccccc1` the growth [1] was 10.5%, the growth [2] was 51.4% and the growth [3] was 37.3%. The growth [4] was 2.99% (active), the growth [5] was 11.1% and the growth [6] was 6.58% (active). For the same compound, the growth [7] was 11.3%, the growth [8] was 25.9% and the growth [9] was -10.2% (active). For the same compound, the growth [10] was 21%.

`O=C1c2c(c3c4cccnc4[nH]c3c3ccc4ccccc4c23)C(=O)N1CCN1CCOCC1` was tested, and the growth [1] was 45.3%, the growth [2] was 71.5% and the growth [3] was 84.5%. The growth [4] was 47.6%, the growth [5] was 10.6% and the growth [6] was 80.7%. For the same compound, the growth [7] was 60.5%, the growth [8] was 55.4% and the growth [9] was 77.9%. It also gave a growth [10] of 66.8%.

`CCN(CC)Cc1c(-c2cccc(OC(F)(F)F)c2)[nH]c2ccc(N3CCCC3)cc2c1=O` showed a growth [1] of 92.9%, a growth [2] of 96.1% and a growth [3] of 87.3%. It also gave a growth [4] of 103%, a growth [5] of 97.5% and a growth [6] of 86.2%. The growth [7] was 87.5%, the growth [8] was 99% and the growth [9] was 98.6%. It also gave a growth [10] of 103%.

For `CCc1ccc(NC(=O)N[C@@H](Cc2cccc(F)c2)C(=O)N[C@@H]2C(=O)N3CCC[C@H]3C(=O)N3CCCC[C@H]3C(=O)N[C@@H](C)C(=O)N3C[C@H](C)C[C@H]3C(=O)O[C@H]2C)c(F)c1`, the growth [1] was 31.7%, the growth [2] was -2.16% (active) and the growth [3] was 46%. The growth [4] was 43%, the growth [5] was 15.4% and the growth [6] was -0.342% (active). It also gave a growth [7] of 26.8%, a growth [8] of 33.3% and a growth [9] of 37.1%. For the same compound, the growth [10] was -26.4% (active).

Work on `CNC(=O)c1cc(N2CCc3cc(NC(=O)Nc4ccc(Cl)c(Cl)c4)ccc32)ccn1` yielded a growth [1] of 95.9%, a growth [2] of 95.9% and a growth [3] of 98.6%. For the same compound, the growth [4] was 87%, the growth [5] was 82.5% and the growth [6] was 88.9%. It also gave a growth [7] of 68.5%, a growth [8] of 76.3% and a growth [9] of 67.2%. For the same compound, the growth [10] was 77.3%.

Work on `O=C(/C=C/Nc1ccc(S(=O)(=O)O)cc1)c1ccc(F)cc1` yielded a growth [1] of 95.9%, a growth [2] of 98.5% and a growth [3] of 102%. It also gave a growth [4] of 117%, a growth [5] of 101% and a growth [6] of 96.2%. It also gave a growth [7] of 98.5%, a growth [8] of 101% and a growth [9] of 106%. For the same compound, the growth [10] was 101%.

With `C#CCOc1ccc(C(Nc2ccc(OC)cc2)c2nnnn2C2CCCCC2)cc1` (stereo not given) the growth [1] was 99.8%, the growth [2] was 101% and the growth [3] was 97.3%. The growth [4] was 98.9%, the growth [5] was 103% and the growth [6] was 93.9%. The growth [7] was 89.3%, the growth [8] was 92.2% and the growth [9] was 95.5%. For the same compound, the growth [10] was 106%.

With `COc1ccc([C@H]2[C@H](O)C(=O)N2c2cc(OC)c(OC)c(OC)c2)cc1` the growth [1] was 12.6%, the growth [2] was 19.5% and the growth [3] was 47.9%. For the same compound, the growth [4] was 26.2%, the growth [5] was 3.39% (active) and the growth [6] was -4.93% (active). The growth [7] was -20.8% (active), the growth [8] was 21.6% and the growth [9] was 19.5%. For the same compound, the growth [10] was -74.6% (active).

Work on `COCCOc1ccc(-c2csc(NC(C)=O)n2)cc1NS(=O)(=O)c1cccc2c(N(C)C)cccc12` yielded a growth [1] of 104%, a growth [2] of 84.9% and a growth [3] of 92.6%. It also gave a growth [4] of 102%, a growth [5] of 100% and a growth [6] of 58.6%. For the same compound, the growth [7] was 85.2%, the growth [8] was 98.3% and the growth [9] was 95.8%. It also gave a growth [10] of 94.5%.

`COc1ccc(-c2nc(SCCC(C)C)nc(N/N=C\c3ccc(O)cc3)c2C#N)cc1` was tested, and the growth [1] was 36.3%, the growth [2] was 97.3% and the growth [3] was 82.7%. It also gave a growth [4] of 61.9%, a growth [5] of 10.9% and a growth [6] of 67.7%. For the same compound, the growth [7] was 87.7%, the growth [8] was 60.2% and the growth [9] was 34%. The growth [10] was 106%.

Compound `CN1CCN(Cc2ccc(NC(=O)c3cncc(C#Cc4[nH]nc5ncncc45)c3)cc2C(F)(F)F)CC1` has a growth [1] of 57.1%, a growth [2] of 55% and a growth [3] of 75.1%. The growth [4] was 65.7%, the growth [5] was 64.3% and the growth [6] was -16% (active). For the same compound, the growth [7] was 66.2%, the growth [8] was 84.3% and the growth [9] was 86.3%. For the same compound, the growth [10] was 16.5%.

For `O=C(C[n+]1ccnc2ccccc21)c1ccc(O)c(O)c1`, the growth [1] was 63.8%, the growth [2] was 71.1% and the growth [3] was 90.8%. It also gave a growth [4] of 90.7%, a growth [5] of 70.9% and a growth [6] of 64.8%. For the same compound, the growth [7] was -5% (active), the growth [8] was 87.1% and the growth [9] was 44.3%. It also gave a growth [10] of 30.8%.

Work on `O=C(CSc1nnc(-c2cccs2)n1-c1ccccc1)Nc1ccc(F)cc1` yielded a growth [1] of 102%, a growth [2] of 98.3% and a growth [3] of 97%. It also gave a growth [4] of 109%, a growth [5] of 103% and a growth [6] of 89.6%. For the same compound, the growth [7] was 82.4%, the growth [8] was 99.3% and the growth [9] was 103%. The growth [10] was 105%.

Compound `O=S(=O)(Nc1ccc(I)c(Cl)c1)c1ccc(-c2cnc(C3CC3)o2)cc1` has a growth [1] of 33.8%, a growth [2] of 41.9% and a growth [3] of 46%. For the same compound, the growth [4] was 29%, the growth [5] was 12.6% and the growth [6] was 49%. For the same compound, the growth [7] was 24.7%, the growth [8] was 50.3% and the growth [9] was 41.7%. It also gave a growth [10] of 12%.

Work on `Nc1ccc(-c2nnc(SCc3ccc(O)c4ncccc34)n2-c2ccccc2)cc1` yielded a growth [1] of 13.2%, a growth [2] of 44% and a growth [3] of 23.7%. For the same compound, the growth [4] was 17%, the growth [5] was 5.71% (active) and the growth [6] was -21% (active). For the same compound, the growth [7] was 17.5%, the growth [8] was 14.1% and the growth [9] was 19.9%. The growth [10] was 4.41% (active).

Work on `CCOC(=O)CC(=O)CSC1=NC2C(NN1)N(C)C(=O)N2C` (stereo not given) yielded a growth [1] of 75.5%, a growth [2] of 100% and a growth [3] of 103%. It also gave a growth [4] of 107%, a growth [5] of 105% and a growth [6] of 88.7%. For the same compound, the growth [7] was 72.8%, the growth [8] was 102% and the growth [9] was 103%. For the same compound, the growth [10] was 108%.

`O=C(NCCCNc1cc(-c2cn(-c3ccccc3)nc2-c2cccc(O)c2)ccn1)Nc1cccc(C(F)(F)F)c1` showed a growth [1] of 58%, a growth [2] of 62% and a growth [3] of 54.2%. The growth [4] was 43.2%, the growth [5] was 28.7% and the growth [6] was 40.2%. For the same compound, the growth [7] was 46.9%, the growth [8] was 49% and the growth [9] was -4.95% (active). The growth [10] was 3.19% (active).

Work on `Cn1c2ccccc2c2c3c(c4c5ccc(Br)cc5oc4c21)C(=O)N(O)C3=O` yielded a growth [1] of 80%, a growth [2] of 70.9% and a growth [3] of 96.8%. For the same compound, the growth [4] was 59.8%, the growth [5] was 42.3% and the growth [6] was 81.6%. For the same compound, the growth [7] was 48.7%, the growth [8] was 85.6% and the growth [9] was 89.8%. For the same compound, the growth [10] was 86.7%.

`CC(=O)c1ccc(NC(=O)COc2ccc(C3SCC(=O)N3c3ccc(Br)cc3)cc2)cc1` (stereo not given) gave a growth [1] of 95.1%, a growth [2] of 93% and a growth [3] of 99.1%. It also gave a growth [4] of 93.5%, a growth [5] of 108% and a growth [6] of 84.4%. The growth [7] was 84.8%, the growth [8] was 93.9% and the growth [9] was 104%. It also gave a growth [10] of 104%.

— PubChem BioAssay (NCI)
